Assay results published in the supplement of paper PMC10849652.
The full data set covers some 8,800 targets. This sample favours those with a hit. About 0.5% of all pairs of compound and target were hits.

Legend:
Assay in all cases: log2 fold change, soluble protein after heating vs DMSO (PISA); higher = thermal stabilisation; K562 lysate, 10 uM; active = over 0.2 and 3.5 SD of the protein, either way, in both replicates (recomputed)
Tubastatin A = compound: CN1CCc2c(c3ccccc3n2Cc2ccc(C(=O)NO)cc2)C1 [Tubastatin A]
Summary of the method: (§1)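 To prepare the extract, K562 pellets were dounce-homogenised in PBS pH 7.4 with 1 mM MgCl2, giving crude material at 1 mg/mL protein. This was treated with 10 μM compound for 30 min, then heated in aliquots for 3 min over 48°C-58°C before pooling and addition of NP-40 to 0.5% at 4°C. Centrifugation at 21,000xg for 90 min left soluble protein in the supernatant, which TMTpro 16plex LC-MS/MS quantified with equalised channel sums. Results are log-two fold changes in thermal stability compared with solvent controls, from duplicates.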

[1] = compound: CNC(=O)C1=CC=CC=C1NC2=NC(=NC=C2Cl)NC3=C(C=C(C=C3)N4CCOCC4)OC
Summary of the method: as §1

defactinib = compound: CNC(=O)c1ccc(Nc2ncc(C(F)(F)F)c(NCc3nccnc3N(C)S(C)(=O)=O)n2)cc1 [defactinib]
Summary of the method: as §1

[2] = compound: CNc1nc(-c2ccc3c(N)n[nH]c3c2)cc(N2C[C@@H](C(=O)NC3CCCCC3)CC[C@H]2C)n1
Summary of the method: as §1

encorafenib = compound: COC(=O)N[C@@H](C)CNc1nccc(-c2cn(C(C)C)nc2-c2cc(Cl)cc(NS(C)(=O)=O)c2F)n1 [encorafenib]
Summary of the method: as §1

[3] = compound: COC(=O)[C@H](CCSC)NC(=O)C1=C(C=C(C=C1)NC[C@H](CS)N)C2=CC=CC=C2
Summary of the method: as §1

alisertib = compound: COc1cc(Nc2ncc3c(n2)-c2ccc(Cl)cc2C(c2c(F)cccc2OC)=NC3)ccc1C(=O)O [alisertib]
Summary of the method: as §1

gefitinib = compound: COc1cc2ncnc(Nc3ccc(F)c(Cl)c3)c2cc1OCCCN1CCOCC1 [gefitinib]
Summary of the method: as §1

crizotinib = compound: C[C@@H](Oc1cc(-c2cnn(C3CCNCC3)c2)cnc1N)c1c(Cl)ccc(F)c1Cl [crizotinib]
Summary of the method: as §1

duvelisib = compound: C[C@H](Nc1ncnc2nc[nH]c12)c1cc2cccc(Cl)c2c(=O)n1-c1ccccc1 [duvelisib]
Summary of the method: as §1

tozasertib = compound: Cc1cc(Nc2cc(N3CCN(C)CC3)nc(Sc3ccc(NC(=O)C4CC4)cc3)n2)n[nH]1 [tozasertib]
Summary of the method: as §1

doramapimod = compound: Cc1ccc(-n2nc(C(C)(C)C)cc2NC(=O)Nc2ccc(OCCN3CCOCC3)c3ccccc23)cc1 [doramapimod]
Summary of the method: as §1

alvocidib = compound: CN1CC[C@H](c2c(O)cc(O)c3c(=O)cc(-c4ccccc4Cl)oc23)[C@H](O)C1 [alvocidib]
Summary of the method: as §1

[4] = compound: COc1cc2nc(-c3cc(F)ccc3O)nc(N[C@@H]3CNC[C@H]3C(C)(C)O)c2cc1OC
Summary of the method: as §1

lapatinib = compound: CS(=O)(=O)CCNCc1ccc(-c2ccc3ncnc(Nc4ccc(OCc5cccc(F)c5)c(Cl)c4)c3c2)o1 [lapatinib]
Summary of the method: as §1

[5] = compound: C[C@H](C1=CC=C(C=C1)C(=O)NC2=C3C=CNC3=NC=C2)N
Summary of the method: as §1

gandotinib = compound: Cc1cc(Nc2cc(CN3CCOCC3)c3nc(C)c(Cc4ccc(Cl)cc4F)n3n2)n[nH]1 [gandotinib]
Summary of the method: as §1

[6] = compound: Cc1cccc(CC(=O)N2CCc3c2ccc(-c2cn(C)c4ncnc(N)c24)c3F)n1
Summary of the method: as §1

pictilisib = compound: CS(=O)(=O)N1CCN(Cc2cc3nc(-c4cccc5[nH]ncc45)nc(N4CCOCC4)c3s2)CC1 [pictilisib]
Summary of the method: as §1

bafetinib = compound: Cc1ccc(NC(=O)c2ccc(CN3CC[C@H](N(C)C)C3)c(C(F)(F)F)c2)cc1Nc1nccc(-c2cncnc2)n1 [bafetinib]
Summary of the method: as §1

Measured: log2 fold change

HECW2 (UniProt Q9P2P5)
Sequence of UniProt Q9P2P5 (Q9P2P5 whole entry, looked up): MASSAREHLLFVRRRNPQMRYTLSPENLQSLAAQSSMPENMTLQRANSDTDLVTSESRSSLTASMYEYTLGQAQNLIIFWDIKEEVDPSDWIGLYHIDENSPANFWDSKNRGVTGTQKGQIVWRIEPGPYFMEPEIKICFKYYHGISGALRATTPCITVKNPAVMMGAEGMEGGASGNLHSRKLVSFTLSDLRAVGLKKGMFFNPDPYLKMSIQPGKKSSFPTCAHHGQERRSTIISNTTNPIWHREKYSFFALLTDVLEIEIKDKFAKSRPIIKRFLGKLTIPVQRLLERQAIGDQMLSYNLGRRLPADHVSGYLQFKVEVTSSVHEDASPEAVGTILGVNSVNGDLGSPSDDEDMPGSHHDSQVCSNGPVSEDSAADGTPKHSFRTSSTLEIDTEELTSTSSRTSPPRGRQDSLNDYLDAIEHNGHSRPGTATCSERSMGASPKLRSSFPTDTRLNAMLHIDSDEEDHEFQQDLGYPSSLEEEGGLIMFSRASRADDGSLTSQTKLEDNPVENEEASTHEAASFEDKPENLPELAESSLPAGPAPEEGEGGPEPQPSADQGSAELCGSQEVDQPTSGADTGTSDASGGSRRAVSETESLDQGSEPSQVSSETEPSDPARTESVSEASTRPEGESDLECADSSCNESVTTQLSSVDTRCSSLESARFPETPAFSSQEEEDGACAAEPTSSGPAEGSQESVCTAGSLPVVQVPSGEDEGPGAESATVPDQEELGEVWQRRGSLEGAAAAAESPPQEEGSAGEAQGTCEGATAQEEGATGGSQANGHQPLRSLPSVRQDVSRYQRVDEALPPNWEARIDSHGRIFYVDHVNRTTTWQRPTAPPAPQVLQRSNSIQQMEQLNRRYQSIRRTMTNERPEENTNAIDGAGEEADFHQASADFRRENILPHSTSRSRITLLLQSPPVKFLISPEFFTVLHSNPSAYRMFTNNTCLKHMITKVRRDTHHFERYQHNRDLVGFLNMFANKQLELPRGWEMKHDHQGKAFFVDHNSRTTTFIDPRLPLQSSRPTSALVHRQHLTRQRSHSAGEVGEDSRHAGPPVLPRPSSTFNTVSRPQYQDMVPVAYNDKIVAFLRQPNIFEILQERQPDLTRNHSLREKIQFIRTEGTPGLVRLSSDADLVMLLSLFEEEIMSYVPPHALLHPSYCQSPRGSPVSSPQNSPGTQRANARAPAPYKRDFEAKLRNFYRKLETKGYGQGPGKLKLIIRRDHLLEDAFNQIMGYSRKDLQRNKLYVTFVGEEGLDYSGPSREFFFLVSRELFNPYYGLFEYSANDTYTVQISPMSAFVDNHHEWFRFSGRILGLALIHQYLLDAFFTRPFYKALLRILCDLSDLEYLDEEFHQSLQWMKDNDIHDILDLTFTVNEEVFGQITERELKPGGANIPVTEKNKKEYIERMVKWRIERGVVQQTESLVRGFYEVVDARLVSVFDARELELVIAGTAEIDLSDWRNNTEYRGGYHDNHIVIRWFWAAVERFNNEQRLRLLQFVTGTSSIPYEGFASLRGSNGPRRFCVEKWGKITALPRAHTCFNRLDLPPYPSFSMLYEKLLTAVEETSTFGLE
inactive: Tubastatin A -0.002 | [1] 0.102 | defactinib -0.087 | [2] -0.099 | encorafenib 0 | [3] 0.153 | alisertib 0.114 | gefitinib 0.117 | crizotinib -0.075 | duvelisib -0.088 | tozasertib 0.165 | doramapimod 0.24

HMGA1 isoform 2 (UniProt P17096)
Sequence of UniProt P17096 (P17096 whole entry, looked up): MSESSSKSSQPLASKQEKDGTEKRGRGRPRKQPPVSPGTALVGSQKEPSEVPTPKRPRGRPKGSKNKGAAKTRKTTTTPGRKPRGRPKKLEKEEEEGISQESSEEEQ
inactive: alvocidib 0.289 | Tubastatin A 0.102 | [1] 0.085 | [2] 0.034 | alisertib -0.255 | [4] -0.038 | gefitinib -0.442 | lapatinib -0.005 | crizotinib 0.125 | duvelisib -0.011 | gandotinib -0.26 | doramapimod -0.274 | [6] -0.491
active: [5] 0.731

HOMER3 (UniProt Q9NSC5)
Sequence of UniProt Q9NSC5 (Q9NSC5 whole entry, looked up): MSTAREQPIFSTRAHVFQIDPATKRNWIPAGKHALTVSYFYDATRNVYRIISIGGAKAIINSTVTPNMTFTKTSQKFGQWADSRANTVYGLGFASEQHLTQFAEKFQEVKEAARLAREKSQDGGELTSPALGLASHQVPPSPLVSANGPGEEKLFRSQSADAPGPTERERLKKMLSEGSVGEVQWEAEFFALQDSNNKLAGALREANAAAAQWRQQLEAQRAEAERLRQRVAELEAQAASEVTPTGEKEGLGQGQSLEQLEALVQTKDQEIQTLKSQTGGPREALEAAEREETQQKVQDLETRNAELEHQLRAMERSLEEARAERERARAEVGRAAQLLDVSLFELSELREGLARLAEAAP
inactive: alvocidib -0.066 | [4] 0.069 | lapatinib 0.091 | crizotinib 0.021 | [5] 0.048 | gandotinib 0.061 | doramapimod 0.016 | bafetinib 0.234 | [6] -0.072
active: pictilisib 0.42

HYDIN (UniProt Q4G0P3)
inactive: Tubastatin A -0.041 | defactinib 0.045 | [2] 0.414 | encorafenib 0.172 | [3] -0.02 | [4] -0.154 | lapatinib 0.037 | duvelisib 0.179 | tozasertib 0.041

GTPBP6 (UniProt O43824)
Sequence of UniProt O43824 (O43824 whole entry, looked up): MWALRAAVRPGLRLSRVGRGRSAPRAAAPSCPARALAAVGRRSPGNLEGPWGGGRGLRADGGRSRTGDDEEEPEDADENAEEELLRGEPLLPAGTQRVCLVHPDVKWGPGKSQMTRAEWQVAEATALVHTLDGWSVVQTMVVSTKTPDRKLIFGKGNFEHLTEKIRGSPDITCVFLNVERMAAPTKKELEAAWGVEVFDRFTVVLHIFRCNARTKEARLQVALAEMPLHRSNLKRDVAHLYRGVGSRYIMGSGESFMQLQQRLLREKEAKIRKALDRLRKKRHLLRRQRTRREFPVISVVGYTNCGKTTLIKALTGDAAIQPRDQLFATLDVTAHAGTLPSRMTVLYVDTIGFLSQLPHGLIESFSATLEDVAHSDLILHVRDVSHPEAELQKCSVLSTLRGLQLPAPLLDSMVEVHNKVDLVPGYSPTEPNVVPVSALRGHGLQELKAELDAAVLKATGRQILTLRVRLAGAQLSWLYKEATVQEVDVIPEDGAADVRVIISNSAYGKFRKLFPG
inactive: alvocidib 0.046 | defactinib 0.163 | [2] 0.673 | encorafenib -0.076 | [3] 0.235 | [5] 0.149 | duvelisib -0.003 | gandotinib 0.156 | tozasertib 0.023 | [6] -0.023

HNRNPM (UniProt M0R019)
inactive: defactinib -0.112

GYPA (UniProt P02724)
Sequence of UniProt P02724 (P02724 whole entry, looked up): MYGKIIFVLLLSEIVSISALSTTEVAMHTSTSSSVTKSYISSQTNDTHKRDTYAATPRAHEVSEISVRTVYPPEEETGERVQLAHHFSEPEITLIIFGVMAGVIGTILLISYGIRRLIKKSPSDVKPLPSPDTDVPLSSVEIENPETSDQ
inactive: alvocidib 0.311 | Tubastatin A 0.068 | [1] 0.005 | defactinib 0.063 | [2] 0.207 | encorafenib -0.004 | [3] -0.015 | [4] 0.06 | lapatinib 0.074 | pictilisib -0.01 | crizotinib 0.017 | duvelisib 0.013 | gandotinib -0.197 | tozasertib -0.02 | doramapimod -0.033 | bafetinib 0.229 | [6] -0.234
active: [5] 0.528
